# This is a sample that favours compounds with a hit; in the whole collection about 1.7% have one here.
# TAG inh: reduces triacylglycerol accumulation in H9c2 cells; Nile Red lipid (TAG) fluorescence; cells loaded with 200 µM oleic acid; inhibition, % at 12.5 µM; 230,000 tested, 0.66% active; AID 651582;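 active means pattern-corrected inhibition of lipid staining of at least 50% with the nuclear-stain viability signal not falling by more than 50%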;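 further: 0% = DMSO wells and 100% = triacsin C control wells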
# CHT allo act: allosteric activators of human choline transporter CHT | CHT-expressing cells, membrane potential dye, choline EC20; hits give high values; LV-AA mutant CHT in HEK293 cells | 310,000 tested, 0.49% active | AID 488977 | B-score at 10 µM;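 active means initial fluorescence not abnormally high and integrated response B-score, plate-corrected, over 3 SD above library mean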
# Target sequence (Q9GZV3 whole entry, looked up): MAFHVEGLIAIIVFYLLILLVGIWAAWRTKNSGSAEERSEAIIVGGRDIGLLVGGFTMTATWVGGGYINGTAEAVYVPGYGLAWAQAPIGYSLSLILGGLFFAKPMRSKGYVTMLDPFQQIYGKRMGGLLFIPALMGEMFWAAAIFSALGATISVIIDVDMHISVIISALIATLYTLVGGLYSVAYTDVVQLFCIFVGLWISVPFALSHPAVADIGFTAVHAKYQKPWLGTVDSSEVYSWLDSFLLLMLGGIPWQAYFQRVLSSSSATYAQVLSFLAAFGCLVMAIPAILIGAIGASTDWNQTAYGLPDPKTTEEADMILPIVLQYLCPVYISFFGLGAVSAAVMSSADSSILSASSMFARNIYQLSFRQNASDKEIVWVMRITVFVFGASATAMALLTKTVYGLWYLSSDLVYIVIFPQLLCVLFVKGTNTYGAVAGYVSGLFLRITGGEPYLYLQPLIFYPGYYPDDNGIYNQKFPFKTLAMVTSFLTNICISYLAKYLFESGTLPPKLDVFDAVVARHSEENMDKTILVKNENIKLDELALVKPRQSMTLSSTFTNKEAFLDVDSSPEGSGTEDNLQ
# CHT block: human CHT choline transport inhibition; CHT-expressing cells, membrane potential dye, choline response; hits give low values; 310,000 tested, 0.86% active; B-score at 10 µM; Q9GZV3;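 active means B-score over 3 SD under the library average, and starting fluorescence ratio not unusually high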;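 further: choline stimulus applied at its EC90 after an EC20 pre-addition; B-score computed on integrated fluorescence ratio after choline addition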
# beta cell repl: inducers of beta-cell replication in MIN6 cells. MIN6 cells proliferation, ATPlite luminescence, 48 h; cells starved in 0.2% serum; 100% = growth in 10% serum. proliferation, % at 10 µM. 330,000 tested, 0.29% active. AID 2380;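 active means compounds whose signal lies at least 3.5 SD above the mean of all wells on their plate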;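 further: 0% = DMSO-treated cells in low-serum medium and 100% = 10% serum control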
# CHT inh conf: human CHT inhibition, confirmatory screen. shares compounds with CHT block. CHT-expressing cells, choline membrane potential dye; LV-to-AA substituted CHT, HEK293 cells. CHT activity remaining % of control (hits give low values), % at 10 µM. 2,400 tested, 70% active;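 active means choline transporter activity left, mean of duplicates at 10 µM, below buffer-only control mean minus 3 SD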;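 further: depolarization triggered by choline at its EC90 following an EC20 pre-addition; 0% = hemicholinium-3 full block and 100% = buffer-only control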
# HEK293 CHT ctr: counter-screen for CHT inhibitors: effect in parental HEK293 cells; membrane potential dye, choline response; active = decrease or increase beyond buffer ±3SD; membrane potential ratio readout (active if shifted either direction beyond buffer ±3SD; no single direction) at 10 µM; shares compounds with CHT block; 2,400 tested, 4% active;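 further: parental cells lack the transporter so any hit is non-specific; ratio is peak minus trough fluorescence over baseline after EC90 choline challenge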
# The depositor's hits bear a star; i = inactive; · = not tested or not shown.
SMILES,TAG inh,CHT allo act,CHT block,beta cell repl,CHT inh conf,HEK293 CHT ctr
Cc1c(NC(=O)/C=C/c2cn(-c3ccccc3)nc2-c2ccccc2)c(=O)n(-c2ccccc2)n1C,6.8,i,-5.67*,-6.0,64.9%*,i
Cc1nc(SC2CC(=O)N(c3cc(Cl)cc(Cl)c3)C2=O)nc2c1CCCC2 (centres undefined),-15.8,i,-9.18*,-3.1,57.0%*,i
O=S(=O)(NCc1cccnc1)c1cccn1-c1ncc(C(F)(F)F)cc1Cl,-12.3,i,i,-0.6,·,·
COc1ccc(/C=C2/SC(=S)N(CCCC(=O)N3CCN(C)CC3)C2=O)cc1,·,i,-6.45*,-5.3,42.4%*,i
O=C(NCCc1ccccc1)c1ccc2c(=O)[nH]c3c(C(=O)NCC4CCCO4)sc(=S)n3c2c1 (centres undefined),·,i,-10.3*,-3.4,-19.4%*,i
O=C(Nc1ccc(F)cc1F)C1CCCN(c2ncnc3c2nc2n3CCCCC2)C1 (centres undefined),·,i,i,4.8,·,·
CCc1nc2c(OCC(=O)c3ccc(F)cc3)cccn2c1N(C)C(=O)c1cccs1,6.0,·,·,·,·,·
Cc1cc[n+](CCC(=O)O)c2ccccc12,-5.0,i,i,-3.7,·,·
C=CC[C@@H](CC(=O)N[C@H](CO)Cc1ccccc1)C(=O)N[C@@H](COC(=O)[C@@H](CC=C)CC(=O)OC(C)(C)C)Cc1ccccc1,22.3,·,·,-4.4,·,·
CN(C)CCNC(=O)C(=O)NCC(c1ccc2c(c1)OCO2)N1CCN(c2ccc(F)cc2)CC1 (centres undefined),·,i,-5.5*,-5.0,45.0%*,i
O=C(N/N=C/c1sc2ccccc2c1O)c1ccccc1,·,i,-20.2*,0.0,-81.5%*,-55.3*
CCOc1ccc2nc(C)cc(Nc3ccc4c(c3)OCCO4)c2c1,27.6,i,i,-3.7,·,·
CC(Oc1ccc(Cl)cc1Cl)C(=O)Nc1ccc(S(=O)(=O)Nc2cnc3ccccc3n2)cc1 (centres undefined),·,i,-9.87*,-3.8,46.2%*,i
O=C(N/N=C\c1cccs1)c1ccccc1-n1cccc1,-4.7,i,-5.34*,0.2,i,i
O=C(Cn1cc[n+](CC(=O)c2ccccc2)c1)c1ccccc1,-3.6,i,i,-0.4,·,·
CCCNC(=O)NC(=O)COC(=O)c1ccc(OC)c(S(=O)(=O)N2CCCc3ccccc32)c1,4.1,i,i,0.9,·,·
O=[N+]([O-])c1ccc(/C=N/Nc2nc(N3CCCCC3)nc(N3CCCCC3)n2)cc1,9.4,i,i,-6.3,·,·
COc1ccc2ncc(S(=O)(=O)c3ccccc3)c(N3CCC4(CC3)OCCO4)c2c1,·,i,-5.86*,6.6,51.8%*,i
O=C(NC1CCCCC1)C(c1ccc2ncccc2c1)N(Cc1ccc2c(c1)OCO2)C(=O)c1cccs1 (centres undefined),·,i,-10.3*,-2.2,25.2%*,i
CC(C)C(NC(=O)c1ccc(C(C)(C)C)cc1)C(=O)N1CCC(C(N)=O)CC1 (centres undefined),10.3,·,·,-3.3,·,·
COc1ccc(C(=O)CSc2[nH]c(=O)cc(C(F)(F)F)c2C#N)cc1,4.8,i,-13.8*,-2.9,44.5%*,i
COc1cc2c(cc1OC)-c1cc(NC3CCCCCCC3)nc(=O)n1CC2,18.0,i,-7.59*,5.3,26.6%*,i
CCC(C)(C#CCN1CCCCC1)OCCC#N (centres undefined),·,i,i,0.0,·,·
CCN1CCN(c2cc(C)c3cc(NC(=S)N4CCOCC4)ccc3n2)CC1,1.2,i,-5.85*,-2.0,38.6%*,i
Cc1ccnc(SCCn2c(N3CCC(C)CC3)nc3c2c(=O)[nH]c(=O)n3C)n1,-1.4,·,·,·,·,·
SMILES,TAG inh,CHT allo act,CHT block,beta cell repl,CHT inh conf,HEK293 CHT ctr
CCOC(=O)C1(C)C=C(Nc2ccc(NC(C)=O)cc2)C(=O)N1c1ccc(NC(C)=O)cc1 (centres undefined),-16.3,i,i,0.5,·,·
NC(=O)C1=C[C@H](c2csc3ccccc23)C[C@H](OCCCCO)O1,-41.9,i,i,0.3,·,·
CCc1ccc(NC(=O)C(=O)NCCOc2ccccc2Cl)cc1,-7.5,i,i,-5.4,·,·
COCCn1c(=O)c2c(nc3n2CC(C)CN3Cc2ccccc2)n(C)c1=O (centres undefined),·,i,i,-0.2,·,·
Oc1ccc2ccccc2c1/C=N/c1nc2c(s1)CCCC2,·,i,i,-2.8,·,·
COc1cc(Br)ccc1NC(=O)c1ccccc1-c1ccccc1C(=O)O,9.0,i,-5.42*,-0.3,i,i
CN1CCN(Cc2nc3ccccc3c(=O)n2Cc2nc(-c3ccc4ccccc4c3)cs2)CC1,-1.3,i,i,·,·,·
CC1(C)c2[nH]c3ccccc3c2C[C@@H]2C(=O)N(Cc3ccccc3)C(=O)N21,-13.6,i,-6.19*,-6.0,57.4%*,i
CN(CC(=O)Nc1ccc(Cl)c(C(F)(F)F)c1)C(=O)c1ccccc1SCC(=O)N1CCCC1,5.4,·,·,·,·,·
CC[n+]1c(/C=C(\C)Nc2ccccc2)sc2ccccc21,·,i,i,·,·,·
Cc1cc(C)c(Cn2c3ccccc3c3cnn(CC(=O)NCCN4CCOCC4)c(=O)c32)c(C)c1,·,i,-11.7*,-2.6,14.7%*,i
CCN(CC(=O)Nc1c(F)cccc1F)C(=O)CCCN1C(=O)c2cccc3cccc(c23)C1=O,2.3,·,·,·,·,·
Cc1ccc(-c2csc(NC(=O)c3ccccc3F)c2C(=O)O)cc1,·,i,-5.1*,-5.3,45.3%*,i
O=C(c1ccco1)N1CCN(C(c2cccs2)c2nnnn2C2CCCC2)CC1 (centres undefined),-3.7,i,-7.79*,-2.4,i,i
CC(=O)OCCCCCCCCCCC[N+]1(C)CCCCC1,-10.2,i,-8.28*,-5.1,26.7%*,i
CN1CCCN(C(=O)CC(c2ccccc2)c2ccccc2)CC1,·,i,i,2.3,·,·
Cc1cc(C)c2c(=O)[nH]c(SCC(=O)c3ccc(F)c(C)c3)nc2n1,1.0,i,i,·,·,·
CC(=O)Nc1cccc(C(=O)OC(C)C(=O)Nc2ccc(S(=O)(=O)N3CCCC3)cc2)c1 (centres undefined),-6.0,i,-6.91*,1.3,63.3%*,i

# From PubChem BioAssay
